Not all results are given here.
aSyn 5UTR act: Activators working through SNCA 5'UTR binding (MLPCN); alpha-synuclein 5'UTR reporter, activators screen; activity score, % (tested at 7.5 µM), hits read low; 300,000 compounds, 7.1% hits; in the data active = activity score below about -60%
Starred values were filed as active, the others as inactive.

SMILES | aSyn 5UTR act
CC1CC(C)CN(CCCNC(=O)c2ccc3nc(N4CCOCC4)sc3c2)C1 (stereo not given) | -113*
O=C(c1ccc(F)cc1)c1cc2ccc(O)cc2oc1=O | -62*
COCCCNC(=S)NNC(=S)Nc1ccc(F)cc1F | -106*
Cc1ccc(NC(=O)CCc2c(C)nn(-c3ccc(N4CCCCC4)nn3)c2C)cc1 | -107*
CC1CCCC(NC(=O)c2ccc3c(c2)OCO3)C1C (stereo not given) | -65*
Cn1nc(/C=C/c2ccccc2)ccc1=O | -190*
Cc1occc1C(=O)NN=C1C2CC3CC(C2)CC1C3 | -141*
Clc1ccc2nc(N3CCCCC3)[nH]c2c1 | -123*
Cc1cc(O)c(NC(=O)c2ccco2)cc1C | -98*
CCCOC(=O)c1ccc(-c2ccc(C=O)o2)cc1 | -97*
O=C(NC(=O)c1ccccc1)Nc1ccccn1 | 64
COc1ccc(/C=C/c2cc(=O)c3cc(Cl)ccc3o2)cc1 | -253*
O=C(Nc1ccc(NC(=O)c2ccco2)c(Cl)c1)c1ccc2c(c1)OCCO2 | -76*
CCn1c2ccccc2c2cc(NC(=O)CSc3nnc(-c4cccc(F)c4)o3)ccc21 | -68*
CCOC(=O)c1ccc(-c2ccc(C=O)o2)cc1 | -146*
O=[N+]([O-])c1ccc(N/N=C/c2cccc(O)c2)cc1 | -171*
c1ccc(CSc2nnc(SCc3ccccn3)s2)nc1 | -118*
O=C(Nc1ccc(F)cc1F)N1CCCCCC1 | -86*
NC(=O)c1c(NC(=O)c2cnccn2)sc2c1CCCC2 | -217*
COc1ccc(OCc2cc(C(=O)N(C)Cc3cc(C)no3)no2)c(Cl)c1 | -182*
O=C(N/N=C1\CCc2ccccc21)c1ccc(O)cc1 | -75*
COc1ccc(-c2oc3ccc(N4CCOCC4)cc3c2C#CCO)cc1 | -92*
Cc1nc2c(s1)sc1ccccc12 | -76*
COc1ccccc1NC(=S)N(Cc1ccco1)Cc1cc2cc(C)c(C)cc2[nH]c1=O | 91
Cc1ccc(CSc2nnc(-c3ccco3)o2)cc1 | -154*
SMILES | aSyn 5UTR act
O=C(NC(=S)Nc1ccc(O)cc1)c1ccccc1Cl | -161*
Nc1cccn2c(-c3ccc(Cl)c(Cl)c3)cnc12 | -183*
COc1cc(/C=C/c2nc3ccccc3c(=O)[nH]2)cc(OC)c1OC | -84*
COc1cc(OC)c(C(=O)/C=C/c2ccccc2)c(O)c1O | -92*
O=C(Nc1nnc(C2CC2)s1)c1ccco1 | -74*
N#Cc1ccccc1CSc1nnc(-c2ccncc2)o1 | -114*
Cc1ccc(S(=O)(=O)Nc2ccc(NC(=O)Nc3ccc(F)cc3F)cc2)cc1 | 78
Cn1c2ccccc2c2ncn(CCC3=CCCCC3)c(=O)c21 | -158*
Clc1ccc(-n2nnc(-c3ncc[nH]3)n2)cc1Cl | -171*
CCc1nnc(NC(=O)CSc2ccc(-c3ccc(-n4cccn4)cc3)nn2)s1 | -98*
COc1ccccc1NC(CC(=O)c1ccccc1)C(=O)OCC(=O)c1ccc(Br)cc1 (stereo not given) | -130*
Cc1ccc2nc(-c3ccc(NC(=O)COCC(=O)O)cc3)sc2c1 | -96*
COc1ccc(NC(=O)c2cn(-c3ccccc3)nc2-c2cc3ccccc3o2)cc1 | -71*
CC(=O)Nc1ccc(-c2nc3c(C)cccc3[nH]2)cc1 | -141*
Nc1nc(CSC(=S)N2CCOCC2)nc(Nc2ccccc2)n1 | -131*
CN1/C(=C/C(=O)C2CCC2)Sc2ccccc21 | -89*
O=C(N/N=C/c1sc(=O)n(-c2ccccc2)c1Cl)c1ccccc1 | -84*
Cn1nnc(NC(=O)c2ccc(C(C)(C)C)cc2)n1 | -95*
CCCCN1C(=O)C(=O)N(c2ccccc2)C1=S | -135*
CC1CCC2(CC1)Nc1ccccc1C(=O)N2c1ccccc1 (stereo not given) | -105*
Cc1ccc(N=Nc2ccc3ccccc3c2O)cc1 | 61
Cc1ccc(-c2nn(-c3ccccc3)cc2C=C2C(=O)CC(C)(C)CC2=O)cc1 | -94*
O=C(Nc1ccccc1)OCc1cc(-c2ccccc2Cl)on1 | -160*
CCn1c2ccccc2c2cc(NC(=O)CSc3nnc(-c4ccccc4)o3)ccc21 | -155*
O=C(NC(c1ccccc1)c1cc(Cl)c2cccnc2c1O)c1cccnc1 (stereo not given) | 100
SMILES | aSyn 5UTR act
Cc1ccc(-n2ncc3c(NCc4ccccc4)ncnc32)cc1 | -189*
Cc1nn(-c2ccccc2)c(C)c1/C=N/NC(=O)CSc1nnc(SCc2ccccc2Cl)s1 | -71*
CCOc1nc(NCc2ccco2)nc(Nc2ccccc2F)n1 | -108*
Brc1csc(/C=N/Nc2nc3ccccc3s2)c1 | -275*
Cc1occc1C(=O)NNC(=S)Nc1ccccc1 | -88*
Cc1ccc(N2C(=O)c3ccc(N)cc3C2=O)cc1C | -131*
C=CCNC(=O)C1CC(=O)N(c2ccc(OCc3ccccc3Cl)cc2)C1 (stereo not given) | -111*
O=C(Nc1ccc(F)cc1F)c1cc2ccccc2oc1=O | -156*
COc1ccc2cc(-c3ccon3)ccc2c1 | -172*
O=C(CSc1nnc(SCc2ccc(Cl)cc2)s1)N/N=C/c1c(Cl)cccc1Cl | -69*
Cc1ccc(C2=NN3C(=O)c4ccccc4C3C2)cc1 (stereo not given) | -170*
Brc1ccccc1-c1nnc(SCc2nc3ccccc3s2)o1 | -244*
c1ccc(CSc2ccc(-c3cccs3)nn2)cc1 | -108*
c1ccc(-c2nc(-c3ccco3)cs2)nc1 | -183*
Cc1nc(COC(=O)c2c(C)nn(-c3ccccc3)c2C)cs1 | -104*
O=C(NC1CCCCC1)Sc1ccc(Cl)cc1 | -72*
Cc1c(Cl)cccc1N=Cc1ccc([N+](=O)[O-])s1 | -89*
Cc1cc(C)c2[nH]c(C(=O)Nc3ccc4c(c3)OCO4)cc2c1 | -66*
CC(=O)c1cccc(NC(=S)NC(=O)c2ccc(Br)cc2)c1 | -143*
Clc1ccccc1/C=N/NC1=Nc2cccc3cccc1c23 | -230*
COc1cccc(NC(=O)c2ccc3c(c2)N(C)CCS3)c1 | -117*
CC(=O)Nc1ccc2nc(-c3ccco3)[nH]c2c1 | -73*
COC(=O)c1ccc(-c2ccc(/C=N/NC(=O)Cc3nnc(N)s3)o2)cc1 | -67*
COc1ccc(-c2cc(COc3ccccc3)on2)cc1 | -132*
CCOC(=O)c1nc(NNC(=O)c2ccc([N+](=O)[O-])cc2)sc1C | 62
SMILES | aSyn 5UTR act
Fc1ccc(-c2nnc(NC3=NCCCCC3)o2)cc1 | 98
c1ccc2c(c1)oc1c(NCC3CCCO3)ncnc12 (stereo not given) | -178*
Cn1nnnc1SCC(=O)Nc1ccc2c(c1)OCO2 | -99*
Cc1cccc(N2CCN(C(=O)CNC(=O)c3ccccc3)CC2)c1C | -81*
Cc1cccc(NC(=O)c2oc3c(c2C)C(=O)CC(C)(C)C3)n1 | -83*
COCCCNC(=O)C(=O)Nc1ccc2c(c1)N(S(=O)(=O)c1cccs1)CCC2 | 57
Cc1ccccc1NC(=S)c1ccc2ccccc2n1 | -110*
COc1ccc(/C(N)=N/OC(=O)c2cccc([N+](=O)[O-])c2)cc1OC | -96*
CCN(CC)c1ccc(/C=C2\SC(=O)N(C(C)C)C2=O)o1 | -103*
CC(C)Sc1nc(N)nc(-c2cccs2)c1C#N | -146*
c1ccc(Nc2nc(CSc3ncn[nH]3)cs2)cc1 | -135*
COc1ccc(-c2oc3ccc(N4CCOCC4)cc3c2C#Cc2ccc(N)cc2)cc1 | -92*
C=CCn1c(N)c(C(=O)Nc2ccccc2)c2nc3ccccc3nc21 | 60
CC(C)n1c(CN(C)Cc2ccccc2)nc2c1c(=O)n(C)c(=O)n2C | 64
CCN(CC)S(=O)(=O)c1cc(NC(=O)c2ccc(Br)s2)ccc1C | -95*
Cc1ccc(SC[C@H](c2ccccc2)N2CCN(C)CCC2=O)cc1 | -138*

Assay outcomes (PubChem)
